Assay [1] has as its target CCAAT/enhancer-binding protein beta (Homo sapiens) (UniProt P17676). Description: ATG_C_EBP_CIS: Attagene CIS-FACTORIAL HepG2 Assay for human CCAAT/Enhancer Binding Protein (C/EBP) beta (AID 2282927). The settings on record: HepG2 Attagene cis-factorial transcription factor reporter; actives raise or lower the signal. In a few lines:
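Following a 24 h incubation with test chemical, transfected HepG2 cells yielded RNA whose reporter transcripts were quantified by RT-PCR and fluorescent capillary electrophoresis, with DMSO serving as baseline for bidirectional fitting.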

Assay [2] is described as follows: ATG_DR4_LXR_CIS: Attagene CIS-FACTORIAL HepG2 Assay for human Liver X Receptor (LXR), DR4 submotif (AID 2282929). Particulars: HepG2 Attagene DR4 cis-reporter, mRNA transcription; actives raise or lower the signal. In a few lines:
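Transiently transfected HepG2 liver cells; cis-regulated reporters; 24 h dosing. RT-PCR plus CE read-out of reporter mRNA. DMSO baseline, bidirectional curve fitting.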

Assay [3] can be described thus: ATG_AP_2_CIS: Attagene CIS-FACTORIAL HepG2 Assay for human Activator Protein 2 (AP-2) (AID 2282932). Particulars: HepG2 AP-2 cis-reporter, Attagene transcription factor profiling; actives raise or lower the signal. In outline:
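Cells (HepG2) transfected with promoter-driven reporter constructs, treated 24 h. Total RNA reverse-transcribed, reporter cDNA PCR-amplified, FAM-labelled by primer extension, digested, resolved by capillary electrophoresis. Activity fitted both directions versus DMSO.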

In assay [4] the target is Transcription factor E2F1 (Homo sapiens) (UniProt Q01094). The assay is described as follows: ATG_E2F_CIS: Attagene CIS-FACTORIAL HepG2 Assay for human E2F Transcription Factor 1 (AID 2282935). Particulars: HepG2 Attagene cis-reporter, E2F reporter RNA transcripts; actives raise or lower the signal. In outline:
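First, HepG2 cells were transfected with reporter transcription units. Next, they were dosed for 24 h. Then RNA was isolated, converted to cDNA, PCR-amplified, FAM-labeled, HpaI-digested and analyzed by capillary electrophoresis.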

Assay [5] can be described thus: ATG_E_Box_CIS: Attagene CIS-FACTORIAL HepG2 Assay for human Enhancer Box (E-box) (AID 2282936). Particulars: HepG2 E-box cis-reporter transcription, actives raise or lower the signal. In outline: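 Endogenous transcription factor activity was sensed in human HepG2 liver cells through transfected cis-promoter reporter units. After 24 h of dosing, total RNA was reverse-transcribed and reporter cDNA resolved by capillary electrophoresis.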

Assay [6] is described as follows: ATG_M_19_CIS: Attagene CIS-FACTORIAL HepG2 Assay for M19 Transcription Factor (Internal Marker) (AID 2282939). Particulars: HepG2 Attagene CIS-FACTORIAL M19 internal marker reporter; actives raise or lower the signal. In outline: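 Background-control endpoint from a multiplexed HepG2 reporter panel. Cells carrying cis-regulated reporter constructs are treated 24 h, then reporter transcripts are amplified, fluorescently labelled and sized by capillary electrophoresis. DMSO defines baseline.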

Assay [7] is described as follows: ATG_GLI_CIS: Attagene CIS-FACTORIAL HepG2 Assay for human Zinc Finger Protein GLI1 (AID 2282945). Particulars: HepG2, Attagene cis-factorial reporter mRNA, GLI element; actives raise or lower the signal. In outline: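 HepG2 cells transiently transfected with cis-promoter multiplexed reporter units report endogenous transcription factor activity. After 24 h chemical exposure, reporter mRNA was quantified by RT-PCR, 6-FAM labelling, HpaI digestion and capillary electrophoresis, with bidirectional fitting against DMSO.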

Assay [8] is described as follows: ATG_ISRE_CIS: Attagene CIS-FACTORIAL HepG2 Assay for human Interferon Regulatory Factor 1 (IRF1) binding to an Interferon-Stimulated Response Element (ISRE) (AID 2282948). Particulars: HepG2 ISRE cis-reporter (Attagene), mRNA transcription readout; actives raise or lower the signal. In a few lines: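 Multiplexed mRNA reporter readout in human liver HepG2 cells: cis-element-driven reporters transfected, compound added for 24 h, transcripts amplified, fluorescently labelled and sized by capillary electrophoresis; curve fitting bidirectional against DMSO.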

Assay [9] in a line: ATG_M_32_CIS: Attagene CIS-FACTORIAL HepG2 Assay for M32 Transcription Factor (Internal Marker) (AID 2282949).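 Note: background control marker of the multiplexed CIS panel rather than a real target.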 The settings on record: HepG2 Attagene cis-factorial M32 reporter, mRNA; actives raise or lower the signal. In a few lines: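 HepG2 transfectants (cis-regulated reporter transcription units) dosed 24 h. Reporter mRNA by RT-PCR plus CE, analysed as gain or loss relative to DMSO.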

A short description of assay [10]: ATG_PXRE_CIS: Attagene CIS-FACTORIAL HepG2 Assay for human Pregnane X Receptor Element (PXRE) (AID 2282957). Particulars: HepG2 Attagene CIS-FACTORIAL PXRE reporter, mRNA; actives raise or lower the signal. In a few lines:
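Using HepG2 transfected with multiple reporter transcription units, endogenous factor-driven transcription was scored as reporter mRNA after 24 h exposure.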

Assay [11] in a line: ATG_Sox_CIS: Attagene CIS-FACTORIAL HepG2 Assay for human SRY-box transcription factor (SOX) (AID 2282960). Particulars: HepG2 Attagene cis-factorial SOX reporter, mRNA; actives raise or lower the signal. In outline:
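Fluorescence-labelled cDNA fragments from reporter transcripts, sized by CE, give the signal. Cells: HepG2, transiently transfected with cis-regulated reporter units. Exposure 24 h; DMSO negative control; bidirectional curve fitting.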

Assay [12] concerns the target Transcription factor Sp1 (Homo sapiens) (UniProt P08047). The assay is described as follows: ATG_Sp1_CIS: Attagene CIS-FACTORIAL HepG2 Assay for human Specificity Protein 1 (Sp1) (AID 2282961). Particulars: HepG2 Sp1 cis-reporter transcription, actives raise or lower the signal. In outline:
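Chemicals are dosed onto HepG2 cells transfected with multiple cis-promoter reporter constructs, and after 24 h reporter RNA is reverse-transcribed, PCR-amplified and resolved by capillary electrophoresis for fluorescence quantitation; activity is scored up or down against DMSO.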

Assay [13] concerns the target Signal transducer and activator of transcription 3 (Homo sapiens) (UniProt P40763). Description: ATG_STAT3_CIS: Attagene CIS-FACTORIAL HepG2 Assay for human Signal Transducer and Activator of Transcription 3 (STAT3) (AID 2282963). Particulars: HepG2, Attagene cis-factorial STAT3 reporter transcription; actives raise or lower the signal. In outline: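 HepG2, MRTU-transfected, 24 h dosing. RNA → RT → PCR → FAM label → HpaI → CE. Bidirectional fit vs DMSO.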

Assay [14] is described as follows: ATG_TA_CIS: Attagene CIS-FACTORIAL HepG2 Assay for human TA Basal Promoter (AID 2282964). Particulars: HepG2 Attagene CIS-factorial TA basal promoter reporter; actives raise or lower the signal. In a few lines:
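Steps: transfect HepG2 with MRTUs; dose 24 h; isolate RNA, DNase-treat, reverse-transcribe; PCR and FAM-label reporter cDNA; digest with HpaI 2h at 37 C; run capillary electrophoresis. Activity fitted both directions against DMSO.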

The nature of assay [15]: ATG_TCF_b_cat_CIS: Attagene CIS-FACTORIAL HepG2 Assay for human T-Cell-Factor with beta-catenin (TCF/b-cat) (AID 2282965). Particulars: HepG2 TCF/beta-catenin cis-reporter transcription, actives raise or lower the signal. In outline: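 Using capillary electrophoresis as the read-out, labelled reporter cDNA fragments from transiently transfected HepG2 were sized and quantified. Exposure lasted 24 hours; activity in either direction was referenced to DMSO.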

The nature of assay [16]: ATG_TAL_CIS: Attagene CIS-FACTORIAL HepG2 Assay for human TAL Basal Promoter (AID 2282966).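 Note: background control endpoint measuring basal TAL promoter reporter mRNA not a specific factor.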 The settings on record: HepG2 Attagene cis-factorial TAL promoter reporter; actives raise or lower the signal. In outline: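 After 24 hours of chemical exposure, transfected HepG2 cells yielded RNA that was converted to 6-FAM-labelled, HpaI-digested reporter fragments for capillary electrophoresis. Values derive from bidirectional fitting against DMSO controls.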

Assay [17] deals with X-box-binding protein 1 (Homo sapiens) (UniProt P17861). Description: ATG_Xbp1_CIS: Attagene CIS-FACTORIAL HepG2 Assay for human X-box Binding Protein 1 (XBP1) (AID 2282972). The settings on record: HepG2 XBP1 cis-element reporter, Attagene multiplex; actives raise or lower the signal. In a few lines: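 Multiplexed cis-reporter readout in transfected HepG2 liver cells. Exposure lasted 24 hours. Activity in either direction was fitted against DMSO as negative control and baseline.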

Assay [18] addresses Transcriptional activator Myb (Homo sapiens) (UniProt P10242). Description: ATG_Myb_CIS: Attagene CIS-FACTORIAL HepG2 Assay for human Myeloblastosis (Myb) Proto-Oncogene Transcription Factor (AID 2282986). The settings on record: HepG2 Attagene CIS-FACTORIAL Myb reporter transcription; actives raise or lower the signal. In outline:
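Using HepG2 liver cells bearing transiently transfected cis-promoter reporter constructs, the assay measures induction or loss of reporter mRNA after 24 hours of dosing. Detection used fluorescently labeled RT-PCR products separated by capillary electrophoresis.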

For assay [19], the target named is Myc proto-oncogene protein (Homo sapiens) (UniProt P01106). Description: ATG_Myc_CIS: Attagene CIS-FACTORIAL HepG2 Assay for human Myelocytomatosis (Myc) Proto-Oncogene Transcription Factor (AID 2282990). Particulars: HepG2, Attagene cis-reporter transcription factor activity; actives raise or lower the signal. In outline:
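Multiplexed cis-reporter transcription in HepG2 cells after 24 h chemical treatment. Reporter mRNA measured by RT-PCR and capillary electrophoresis fluorescence; activity fitted bidirectionally against DMSO control.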

A short description of assay [20]: ATG_Oct_MLP_CIS: Attagene CIS-FACTORIAL HepG2 Assay for human Octamer-Binding Transcription Factor (Oct) (AID 2282993). Particulars: HepG2 Attagene cis-factorial Oct reporter, mRNA; actives raise or lower the signal. In outline:
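Multiplexed cis-reporter assay in human liver HepG2 cells, 24 h incubation. Reporter RNA amplified and labelled, then resolved by capillary electrophoresis; DMSO serves as negative control and baseline.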

SMILES strings stand for the structures. Calls of active or inactive are those of the source. Rule for the calls: active = hit-call score of the fitted dose curve at least 0.9, where 1 is the maximum; inactive = score below 0.9.

By AC50 is commonly meant the midpoint of the concentration-response curve, whichever way the signal moves.

Transcription factor Sp1 (Homo sapiens), sequence (P08047 whole entry, looked up): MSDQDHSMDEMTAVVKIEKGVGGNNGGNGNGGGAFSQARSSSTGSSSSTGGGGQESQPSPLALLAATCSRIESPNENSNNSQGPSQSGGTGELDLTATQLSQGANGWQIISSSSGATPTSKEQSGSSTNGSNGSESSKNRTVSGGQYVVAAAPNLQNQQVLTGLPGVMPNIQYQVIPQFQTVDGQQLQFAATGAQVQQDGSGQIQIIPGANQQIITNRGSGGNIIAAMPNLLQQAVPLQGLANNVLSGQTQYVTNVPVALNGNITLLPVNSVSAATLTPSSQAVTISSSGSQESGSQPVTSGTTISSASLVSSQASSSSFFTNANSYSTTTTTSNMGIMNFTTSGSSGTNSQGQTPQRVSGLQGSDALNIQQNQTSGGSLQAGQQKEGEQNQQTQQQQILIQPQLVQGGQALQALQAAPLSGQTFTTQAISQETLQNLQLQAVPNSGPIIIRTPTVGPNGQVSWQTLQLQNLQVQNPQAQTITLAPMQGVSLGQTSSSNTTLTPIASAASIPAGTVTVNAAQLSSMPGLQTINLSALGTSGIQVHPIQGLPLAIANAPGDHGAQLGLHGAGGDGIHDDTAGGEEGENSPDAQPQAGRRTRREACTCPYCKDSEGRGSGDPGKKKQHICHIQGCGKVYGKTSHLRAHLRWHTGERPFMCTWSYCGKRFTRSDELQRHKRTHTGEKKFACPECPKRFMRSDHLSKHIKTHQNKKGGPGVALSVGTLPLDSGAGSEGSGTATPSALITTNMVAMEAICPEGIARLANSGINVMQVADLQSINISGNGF
Transcriptional activator Myb (Homo sapiens), sequence (P10242 whole entry, looked up): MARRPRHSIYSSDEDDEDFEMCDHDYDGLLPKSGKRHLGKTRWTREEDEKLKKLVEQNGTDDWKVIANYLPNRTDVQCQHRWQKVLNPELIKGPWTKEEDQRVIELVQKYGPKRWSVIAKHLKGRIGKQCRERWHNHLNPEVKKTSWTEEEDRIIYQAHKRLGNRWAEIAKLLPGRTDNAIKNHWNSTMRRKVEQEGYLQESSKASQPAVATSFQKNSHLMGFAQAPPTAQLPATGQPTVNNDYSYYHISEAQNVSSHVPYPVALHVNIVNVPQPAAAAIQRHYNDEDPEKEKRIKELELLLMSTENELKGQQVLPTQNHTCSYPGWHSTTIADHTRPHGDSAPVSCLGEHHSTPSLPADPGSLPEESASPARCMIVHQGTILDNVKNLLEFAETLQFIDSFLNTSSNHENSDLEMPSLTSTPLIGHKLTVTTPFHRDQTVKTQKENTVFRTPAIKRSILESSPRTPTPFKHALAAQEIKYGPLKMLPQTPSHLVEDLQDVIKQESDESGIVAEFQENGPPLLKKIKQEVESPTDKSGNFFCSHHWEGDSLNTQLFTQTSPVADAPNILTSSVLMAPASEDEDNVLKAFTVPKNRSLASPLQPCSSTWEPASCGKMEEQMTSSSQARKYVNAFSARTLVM
Myc proto-oncogene protein (Homo sapiens), sequence (P01106 whole entry, looked up): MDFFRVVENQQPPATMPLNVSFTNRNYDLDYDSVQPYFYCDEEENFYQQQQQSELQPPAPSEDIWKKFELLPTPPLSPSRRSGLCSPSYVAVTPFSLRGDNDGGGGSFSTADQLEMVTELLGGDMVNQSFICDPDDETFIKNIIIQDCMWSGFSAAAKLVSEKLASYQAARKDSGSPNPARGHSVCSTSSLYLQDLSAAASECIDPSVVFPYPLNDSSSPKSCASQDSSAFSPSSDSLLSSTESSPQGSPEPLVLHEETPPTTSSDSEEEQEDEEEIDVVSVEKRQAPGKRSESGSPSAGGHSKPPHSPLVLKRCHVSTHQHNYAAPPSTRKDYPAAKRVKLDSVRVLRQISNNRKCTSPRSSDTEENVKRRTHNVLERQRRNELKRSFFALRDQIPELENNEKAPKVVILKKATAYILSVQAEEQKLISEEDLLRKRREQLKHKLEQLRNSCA
Transcription factor E2F1 (Homo sapiens), sequence (Q01094 whole entry, looked up): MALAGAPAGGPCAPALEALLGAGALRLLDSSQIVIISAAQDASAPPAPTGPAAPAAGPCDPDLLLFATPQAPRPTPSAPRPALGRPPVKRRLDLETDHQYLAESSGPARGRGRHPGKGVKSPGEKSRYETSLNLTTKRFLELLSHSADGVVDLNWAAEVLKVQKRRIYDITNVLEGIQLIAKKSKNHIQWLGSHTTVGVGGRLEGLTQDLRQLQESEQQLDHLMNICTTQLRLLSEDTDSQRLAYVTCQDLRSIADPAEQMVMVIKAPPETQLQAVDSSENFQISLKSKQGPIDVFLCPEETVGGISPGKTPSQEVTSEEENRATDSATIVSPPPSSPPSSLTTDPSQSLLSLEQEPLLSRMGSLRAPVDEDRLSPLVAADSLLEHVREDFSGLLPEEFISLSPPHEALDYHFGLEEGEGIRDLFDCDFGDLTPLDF
CCAAT/enhancer-binding protein beta (Homo sapiens), sequence (P17676 whole entry, looked up): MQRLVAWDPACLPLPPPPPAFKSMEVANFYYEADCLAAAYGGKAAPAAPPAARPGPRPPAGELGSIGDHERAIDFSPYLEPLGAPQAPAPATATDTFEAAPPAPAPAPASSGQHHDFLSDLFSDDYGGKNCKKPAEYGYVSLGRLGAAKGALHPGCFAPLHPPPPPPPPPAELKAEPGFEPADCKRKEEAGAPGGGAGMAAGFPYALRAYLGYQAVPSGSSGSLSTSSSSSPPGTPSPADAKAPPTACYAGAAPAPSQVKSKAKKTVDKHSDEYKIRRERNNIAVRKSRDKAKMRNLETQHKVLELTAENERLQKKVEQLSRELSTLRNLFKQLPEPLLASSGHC
Signal transducer and activator of transcription 3 (Homo sapiens), sequence (P40763 whole entry, looked up): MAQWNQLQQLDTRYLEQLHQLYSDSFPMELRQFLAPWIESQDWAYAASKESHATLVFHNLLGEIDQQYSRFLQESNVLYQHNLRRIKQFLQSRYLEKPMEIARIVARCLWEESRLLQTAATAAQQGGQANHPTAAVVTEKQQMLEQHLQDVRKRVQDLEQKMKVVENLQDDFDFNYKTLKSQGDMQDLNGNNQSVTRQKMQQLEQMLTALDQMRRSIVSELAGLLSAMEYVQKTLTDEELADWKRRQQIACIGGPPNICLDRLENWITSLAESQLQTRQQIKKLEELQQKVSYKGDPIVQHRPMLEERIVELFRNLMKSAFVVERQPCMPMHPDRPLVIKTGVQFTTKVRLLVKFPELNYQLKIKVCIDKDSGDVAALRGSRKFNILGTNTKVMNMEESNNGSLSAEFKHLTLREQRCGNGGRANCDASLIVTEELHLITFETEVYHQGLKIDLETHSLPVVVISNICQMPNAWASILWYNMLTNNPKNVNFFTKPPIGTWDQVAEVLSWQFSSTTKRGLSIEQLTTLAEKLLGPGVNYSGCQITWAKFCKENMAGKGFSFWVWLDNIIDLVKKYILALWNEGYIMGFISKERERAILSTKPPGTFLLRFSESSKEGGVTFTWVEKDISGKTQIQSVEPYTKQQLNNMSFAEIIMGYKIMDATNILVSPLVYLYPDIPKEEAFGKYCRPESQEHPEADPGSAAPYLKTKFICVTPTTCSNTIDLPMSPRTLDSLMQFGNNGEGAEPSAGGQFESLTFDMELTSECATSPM
X-box-binding protein 1 (Homo sapiens), sequence (P17861 whole entry, looked up): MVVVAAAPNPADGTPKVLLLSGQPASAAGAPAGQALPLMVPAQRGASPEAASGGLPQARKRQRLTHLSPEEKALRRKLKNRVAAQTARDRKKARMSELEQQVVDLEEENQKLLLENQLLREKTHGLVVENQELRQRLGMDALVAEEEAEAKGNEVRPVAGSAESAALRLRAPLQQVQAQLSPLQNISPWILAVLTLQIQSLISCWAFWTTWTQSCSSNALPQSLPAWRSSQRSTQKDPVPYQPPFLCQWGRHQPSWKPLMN

Take `SCc1ccco1`: the result in [1], in [2], in assay [3], in assay [4], in assay [5] and in assay [6] was inactive. The compound was called inactive in [7], in assay [8], in [9], in [11], in assay [12] and in assay [13]. In addition, the compound was classed as inactive in assay [14], in [15], in assay [16], in assay [17], in assay [18] and in assay [19]. Further, the compound was classed as inactive in [20]. In assay [10], the concentration at half-maximal activity (AC50) was 27.7 µM (active).

Take `CCCCOP(=O)(O)OCCCC`: the outcome in [1], in assay [2], in assay [3], in assay [4], in [5] and in [6] was inactive. The call in assay [7], in [8], in assay [9], in assay [10], in assay [11] and in assay [12] was inactive. The compound was classed as inactive in assay [13], in [14], in [15], in assay [16], in assay [17] and in assay [18]. Also, the outcome in assay [19] and in [20] was inactive.

In the case of `CC(C)c1ccc(O)cc1`, the result in assay [1], in assay [3], in [4], in assay [5], in assay [6] and in [7] was inactive. In addition, the outcome in assay [8], in assay [9], in [11], in assay [12], in assay [13] and in [14] was inactive. Besides, the compound was classed as inactive in assay [16], in assay [17], in [18], in assay [19] and in assay [20]. The AC50 in assay [2] was 140 µM (active); in [10], 33.6 µM (active); in [15], 131 µM (active).

For the compound `O=S(=O)(O)OOS(=O)(=O)O`, the outcome in [1], in assay [2], in [3], in [4], in [5] and in assay [6] was inactive. In addition, the call in [7], in assay [8], in assay [9], in assay [11], in [12] and in assay [13] was inactive. The compound was called inactive in assay [14], in [15], in [16], in assay [17], in [18] and in assay [19]. Moreover, the compound was classed as inactive in assay [20]. In assay [10], the AC50 was 56.7 µM (active).

In the case of `CCOC(=O)COc1ccc(Cl)cc1Cl`, the outcome in assay [1], in [2], in [3], in [4], in [5] and in [6] was inactive. The result in assay [7], in [8], in assay [9], in assay [10], in [11] and in assay [12] was inactive. Further, the outcome in [13], in assay [14], in assay [15], in assay [16], in [17] and in [18] was inactive. Further, the compound was called inactive in [19] and in [20].

The values are drawn from PubChem BioAssay (EPA / NIEHS).
